# Source: the supplement of paper PMC12067093, “Discovery and optimisation of a covalent ligand for TRIM25 and its application to targeted protein ubiquitination” (Chemical Science, 2025)
# About 21,000 targets were measured; listed, in parts, are those with the largest changes and a random draw of the rest.
# Compound: CC1Cc2ccccc2N1C(=O)C1CCCN(C1)C(=O)CCl (mixture of isomers) [TRIM25 ligand 11 (diastereomer mixture)]
# Assay: probe-labelled cysteine peptide fold change vs DMSO (competition) (log2 fold change); higher = less target engagement (more negative = stronger competition)
# Conditions: THP-1, incubation time: 4 h
# 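Note: competitive chemoproteomic profiling in live THP-1 cells with an iodoacetamide desthiobiotin (IA-DTB) probe, comparing probe-labelled peptide intensities in compound-treated cells against DMSO-treated controls.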
# Sequence of UniProt Q9UJ41 (Q9UJ41 whole entry, looked up): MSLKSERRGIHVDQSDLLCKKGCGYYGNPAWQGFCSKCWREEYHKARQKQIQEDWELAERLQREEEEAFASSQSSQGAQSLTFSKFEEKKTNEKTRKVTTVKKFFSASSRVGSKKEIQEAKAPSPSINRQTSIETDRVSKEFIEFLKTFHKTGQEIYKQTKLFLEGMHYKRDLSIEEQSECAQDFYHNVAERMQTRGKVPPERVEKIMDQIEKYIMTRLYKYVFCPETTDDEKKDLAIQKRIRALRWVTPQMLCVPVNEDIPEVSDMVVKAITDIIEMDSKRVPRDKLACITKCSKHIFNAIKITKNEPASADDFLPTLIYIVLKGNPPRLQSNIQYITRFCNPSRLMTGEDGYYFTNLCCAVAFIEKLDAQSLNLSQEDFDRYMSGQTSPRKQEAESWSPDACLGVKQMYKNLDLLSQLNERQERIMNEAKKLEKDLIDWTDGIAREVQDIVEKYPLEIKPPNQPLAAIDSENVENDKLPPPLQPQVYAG
# Sequence of UniProt Q15008 (Q15008 whole entry, looked up): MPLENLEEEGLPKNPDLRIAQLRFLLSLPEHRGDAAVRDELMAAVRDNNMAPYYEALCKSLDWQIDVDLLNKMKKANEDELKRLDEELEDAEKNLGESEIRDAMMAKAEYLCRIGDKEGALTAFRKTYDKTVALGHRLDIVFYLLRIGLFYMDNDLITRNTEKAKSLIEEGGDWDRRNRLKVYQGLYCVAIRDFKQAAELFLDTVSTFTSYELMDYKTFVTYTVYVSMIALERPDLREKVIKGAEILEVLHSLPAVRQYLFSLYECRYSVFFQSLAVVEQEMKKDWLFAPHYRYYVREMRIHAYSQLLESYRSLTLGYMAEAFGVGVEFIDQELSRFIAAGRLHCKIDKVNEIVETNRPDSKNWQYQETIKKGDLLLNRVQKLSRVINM
# Sequence of UniProt Q6NW40 (Q6NW40 whole entry): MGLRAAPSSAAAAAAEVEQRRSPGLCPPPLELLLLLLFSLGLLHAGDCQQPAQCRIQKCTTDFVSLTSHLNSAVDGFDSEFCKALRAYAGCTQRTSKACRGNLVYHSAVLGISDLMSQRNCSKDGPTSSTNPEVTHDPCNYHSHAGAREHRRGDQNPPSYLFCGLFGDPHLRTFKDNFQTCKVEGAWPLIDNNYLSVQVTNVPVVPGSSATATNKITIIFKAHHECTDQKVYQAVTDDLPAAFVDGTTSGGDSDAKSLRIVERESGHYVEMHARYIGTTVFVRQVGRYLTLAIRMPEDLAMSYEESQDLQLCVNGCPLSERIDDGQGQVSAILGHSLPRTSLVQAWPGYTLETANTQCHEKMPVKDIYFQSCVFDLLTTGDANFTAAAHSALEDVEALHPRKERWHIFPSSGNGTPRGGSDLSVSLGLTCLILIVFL
# Sequence of UniProt P62834 (P62834 whole entry, looked up): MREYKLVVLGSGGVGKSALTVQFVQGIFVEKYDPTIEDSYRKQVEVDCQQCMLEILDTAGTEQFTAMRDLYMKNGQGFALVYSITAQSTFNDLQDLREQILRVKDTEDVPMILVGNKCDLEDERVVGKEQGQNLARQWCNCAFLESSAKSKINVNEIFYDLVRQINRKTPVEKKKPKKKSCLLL
# Sequence of UniProt Q9UBS8 (Q9UBS8 whole entry, looked up): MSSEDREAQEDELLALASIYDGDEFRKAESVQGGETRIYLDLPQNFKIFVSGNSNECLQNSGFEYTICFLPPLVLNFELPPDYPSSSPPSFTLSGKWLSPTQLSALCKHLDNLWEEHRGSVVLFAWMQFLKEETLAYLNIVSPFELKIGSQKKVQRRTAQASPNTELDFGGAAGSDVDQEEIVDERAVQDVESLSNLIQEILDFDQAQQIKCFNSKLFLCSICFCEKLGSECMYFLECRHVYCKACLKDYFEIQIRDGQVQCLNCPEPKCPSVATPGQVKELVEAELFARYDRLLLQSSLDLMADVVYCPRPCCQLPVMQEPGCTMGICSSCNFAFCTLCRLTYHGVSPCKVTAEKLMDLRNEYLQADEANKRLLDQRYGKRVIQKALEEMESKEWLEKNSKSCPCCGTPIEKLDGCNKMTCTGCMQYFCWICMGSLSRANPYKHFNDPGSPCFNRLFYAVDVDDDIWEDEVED
# Sequence of UniProt Q86YV0 (Q86YV0 whole entry, looked up): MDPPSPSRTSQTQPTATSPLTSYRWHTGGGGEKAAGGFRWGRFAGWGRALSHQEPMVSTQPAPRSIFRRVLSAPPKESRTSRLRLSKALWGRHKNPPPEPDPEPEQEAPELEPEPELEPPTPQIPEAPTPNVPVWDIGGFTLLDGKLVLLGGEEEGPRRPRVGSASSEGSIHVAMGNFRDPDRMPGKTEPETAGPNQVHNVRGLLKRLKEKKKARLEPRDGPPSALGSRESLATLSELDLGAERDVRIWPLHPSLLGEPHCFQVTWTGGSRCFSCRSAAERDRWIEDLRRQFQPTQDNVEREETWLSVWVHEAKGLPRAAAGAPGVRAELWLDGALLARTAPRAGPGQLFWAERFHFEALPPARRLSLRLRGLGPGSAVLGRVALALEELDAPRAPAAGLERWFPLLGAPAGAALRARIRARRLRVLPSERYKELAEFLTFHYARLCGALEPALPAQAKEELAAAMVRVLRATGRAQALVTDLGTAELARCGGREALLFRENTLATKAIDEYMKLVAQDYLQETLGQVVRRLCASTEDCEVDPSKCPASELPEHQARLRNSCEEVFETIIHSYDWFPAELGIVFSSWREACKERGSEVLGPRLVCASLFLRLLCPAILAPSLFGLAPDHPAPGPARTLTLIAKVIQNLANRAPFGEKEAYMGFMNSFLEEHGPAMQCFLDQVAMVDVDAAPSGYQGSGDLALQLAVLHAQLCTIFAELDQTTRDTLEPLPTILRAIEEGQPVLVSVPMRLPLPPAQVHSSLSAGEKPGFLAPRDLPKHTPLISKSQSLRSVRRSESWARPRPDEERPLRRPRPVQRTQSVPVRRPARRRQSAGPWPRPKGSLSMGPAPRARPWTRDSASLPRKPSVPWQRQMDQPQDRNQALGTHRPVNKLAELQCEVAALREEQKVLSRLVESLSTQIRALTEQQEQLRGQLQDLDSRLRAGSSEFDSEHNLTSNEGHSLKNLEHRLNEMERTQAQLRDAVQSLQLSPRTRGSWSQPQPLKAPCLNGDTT
# Sequence of UniProt Q05209 (Q05209 whole entry, looked up): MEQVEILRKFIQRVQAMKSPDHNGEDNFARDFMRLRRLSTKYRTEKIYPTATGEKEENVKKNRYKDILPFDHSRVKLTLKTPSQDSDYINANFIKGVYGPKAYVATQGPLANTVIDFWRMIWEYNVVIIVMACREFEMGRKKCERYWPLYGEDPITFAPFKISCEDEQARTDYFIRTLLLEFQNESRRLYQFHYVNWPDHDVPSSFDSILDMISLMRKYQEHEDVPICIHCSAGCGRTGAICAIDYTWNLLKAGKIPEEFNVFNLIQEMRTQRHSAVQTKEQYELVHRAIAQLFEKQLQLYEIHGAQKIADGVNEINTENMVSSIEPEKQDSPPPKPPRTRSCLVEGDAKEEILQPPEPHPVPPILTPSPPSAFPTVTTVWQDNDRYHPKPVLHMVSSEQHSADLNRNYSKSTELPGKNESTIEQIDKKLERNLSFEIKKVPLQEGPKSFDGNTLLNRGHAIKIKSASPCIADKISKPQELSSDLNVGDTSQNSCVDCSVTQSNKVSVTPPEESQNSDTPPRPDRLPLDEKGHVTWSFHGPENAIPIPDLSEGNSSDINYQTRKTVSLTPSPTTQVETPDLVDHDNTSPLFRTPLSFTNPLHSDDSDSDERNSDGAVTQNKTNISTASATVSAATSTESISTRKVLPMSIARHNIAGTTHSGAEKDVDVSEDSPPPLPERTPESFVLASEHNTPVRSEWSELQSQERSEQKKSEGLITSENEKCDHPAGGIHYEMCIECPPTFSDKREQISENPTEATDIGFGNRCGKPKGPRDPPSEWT
# Sequence of UniProt Q9P258 (Q9P258 whole entry, looked up): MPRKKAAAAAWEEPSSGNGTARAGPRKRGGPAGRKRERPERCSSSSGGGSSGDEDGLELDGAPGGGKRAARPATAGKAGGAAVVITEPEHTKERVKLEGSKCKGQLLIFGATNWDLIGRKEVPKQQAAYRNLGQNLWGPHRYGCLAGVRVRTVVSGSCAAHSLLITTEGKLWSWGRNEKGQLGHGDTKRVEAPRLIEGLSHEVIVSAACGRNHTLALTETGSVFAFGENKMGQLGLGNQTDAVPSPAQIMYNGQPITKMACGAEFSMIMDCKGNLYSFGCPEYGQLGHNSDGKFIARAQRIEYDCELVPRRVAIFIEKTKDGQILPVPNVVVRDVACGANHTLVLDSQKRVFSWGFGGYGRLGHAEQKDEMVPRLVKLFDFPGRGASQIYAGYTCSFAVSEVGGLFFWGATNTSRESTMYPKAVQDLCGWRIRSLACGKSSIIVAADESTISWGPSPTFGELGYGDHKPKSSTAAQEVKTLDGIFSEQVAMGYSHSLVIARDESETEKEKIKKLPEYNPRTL
# Sequence of UniProt Q06323 (Q06323 whole entry, looked up): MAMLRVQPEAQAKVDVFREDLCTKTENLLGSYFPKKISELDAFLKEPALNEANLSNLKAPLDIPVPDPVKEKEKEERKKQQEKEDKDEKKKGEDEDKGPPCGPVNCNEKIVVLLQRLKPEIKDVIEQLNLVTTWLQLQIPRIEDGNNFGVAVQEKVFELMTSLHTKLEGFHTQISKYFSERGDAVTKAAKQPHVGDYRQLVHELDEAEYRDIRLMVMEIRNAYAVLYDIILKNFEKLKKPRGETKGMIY
# Sequence of UniProt Q9NW64 (Q9NW64 whole entry, looked up): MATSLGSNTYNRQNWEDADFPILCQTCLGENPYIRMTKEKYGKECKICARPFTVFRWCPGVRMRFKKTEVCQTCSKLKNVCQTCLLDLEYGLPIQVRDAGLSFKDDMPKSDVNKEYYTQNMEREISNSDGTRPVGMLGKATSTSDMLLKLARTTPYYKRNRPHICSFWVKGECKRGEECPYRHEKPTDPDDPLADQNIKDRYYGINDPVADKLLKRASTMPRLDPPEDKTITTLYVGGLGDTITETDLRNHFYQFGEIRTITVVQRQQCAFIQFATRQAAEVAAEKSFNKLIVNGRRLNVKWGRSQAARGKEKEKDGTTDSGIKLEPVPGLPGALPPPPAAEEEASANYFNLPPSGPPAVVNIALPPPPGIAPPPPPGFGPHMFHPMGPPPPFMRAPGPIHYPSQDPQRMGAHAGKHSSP
Target,probe-labelled cysteine peptide fold change (10 µM),probe-labelled cysteine peptide fold change (50 µM)
RANBP3_Q9H6Z4_406_VEVITGEEAESNVLQMQCK (UniProt Q9H6Z4),0.0311,0.26
RPL30_P62888_52_LVILANNCPALR (UniProt P62888),0.0216,0.142
RBM22_Q9NW64_74_TEVCQTCSK (UniProt Q9NW64),-0.0386,-0.0803
RABL6_Q3YEC7_172_VPTHVPVCVLGNYR (UniProt Q3YEC7),0.0329,0.101
RAD21_O60216_35_AHVFECNLESSVESIISPK (UniProt O60216),0.0257,0.111
RABGEF1_Q9UJ41_359_RDLSIEEQSECAQDFYHNVAER (UniProt Q9UJ41),0.648,-0.0585
RAI1_Q7Z5J4_899_APLICTK (UniProt Q7Z5J4),-0.024,-0.376
RHOG_P84095_105_WHPEVCHHCPDVPILLVGTKK (UniProt P84095),-0.292,-0.278
RANBP3_Q9H6Z4_249_NESSNASEEEACEK (UniProt Q9H6Z4),0.387,-0.572
RASAL3_Q86YV0_447_LCGALEPALPAQAK (UniProt Q86YV0),0.119,0.0549
RFC4_P35249_180_FCLICNYVSR (UniProt P35249),-0.16,-0.0464
RABEP1_Q15276_350_IPVVCALTQEESSAQLSNEEEHLDSTR (UniProt Q15276),-0.0072,-0.0899
PSME1_Q06323_101_KKGEDEDKGPPCGPVNCNEK (UniProt Q06323),-0.56,-0.596
PSMD6_Q15008_188_VYQGLYCVAIR (UniProt Q15008),-0.0246,0.231
RNPEP_Q9H4A4_85_LDSHPCLEVTAAALR (UniProt Q9H4A4),0.0713,-0.0588
PTPN12_Q05209_343_SCLVEGDAK (UniProt Q05209),0.155,-0.0495
RGMB_Q6NW40_226_ITIIFKAHHECTDQK (UniProt Q6NW40),-0.5,-0.619
RAB3GAP1_Q15042_783_HLLPCVIHAAVLK (UniProt Q15042),-0.107,-0.00935
RCC2_Q9P258_280_GNLYSFGCPEYGQLGHNSDGK (UniProt Q9P258),0.288,-0.207
RBM4B_Q9BQ04_31_VLECDIIK<|>RBM4_Q9BWF3_31_VLECDIIK (UniProt Q9BWF3+Q9BQ04),-0.00323,-0.0431
RANBP2_P49792_3221_ITITECGQI (UniProt P49792),-0.127,0.249
RAB3GAP1_Q15042_873_FVSCLLEQPEVLVTGAGR (UniProt Q15042),0.274,0.33
RAP1A_P62834_118_DTEDVPMILVGNKCDLEDERVVGK (UniProt P62834),-0.603,-0.364
RNF14_Q9UBS8_350_LTYHGVSPCK (UniProt Q9UBS8),0.114,0.116
